Only some compounds are listed: those with a hit (about 5.9% of all), similar ones and a draw of the others.
GLP-1R inv ag: qHTS of GLP-1 Receptor Inverse Agonists (Inhibition Mode); Glucagon-like peptide 1 receptor (Homo sapiens), P43220; HEK293 GLP-1R CRE-luciferase, luminescence, 24 h; GLP-1R form is constitutively active; Potency, µM (highest dose often 38.3 µM), without a hit: top-dose activity change, negative = inhibition, usual class: inhibitors; actives 1.6% (n = 410,000); AID 624417, 2012; further: on the % scale 0 is the no-effect control and ±100 the full control effect; nearly all actives have a fitted effect of over 55% in size
Target sequence (P43220 whole entry, looked up): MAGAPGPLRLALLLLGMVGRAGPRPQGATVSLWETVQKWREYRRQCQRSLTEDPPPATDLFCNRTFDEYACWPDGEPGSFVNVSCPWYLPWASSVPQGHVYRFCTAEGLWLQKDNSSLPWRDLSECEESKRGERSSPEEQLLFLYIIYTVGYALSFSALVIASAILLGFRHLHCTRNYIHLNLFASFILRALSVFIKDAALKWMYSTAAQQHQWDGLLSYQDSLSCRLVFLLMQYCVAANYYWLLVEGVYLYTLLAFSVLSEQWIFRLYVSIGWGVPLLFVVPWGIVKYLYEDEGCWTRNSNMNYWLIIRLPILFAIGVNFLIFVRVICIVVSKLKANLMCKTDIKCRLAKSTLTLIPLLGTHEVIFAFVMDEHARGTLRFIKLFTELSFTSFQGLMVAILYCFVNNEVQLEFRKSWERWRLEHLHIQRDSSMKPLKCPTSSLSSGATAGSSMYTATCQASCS
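HEK293 cells stably co-expressing constitutively active GLP-1R and a cAMP-responsive luciferase reporter were seeded in DMEM with 10% Nu serum, given compounds after 12 h, and incubated 24 h at 37 deg C. Luminescence was then read.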
VP16 counter: VP16 counterscreen qHTS for inhibitors of ROR gamma transcriptional activity; Drosophila S2 Gal4-VP16 UAS-luciferase, luminescence, 20 h; Potency, µM (doses to about 53.6 µM), without a hit: at the highest dose activity, negative = inhibition, most hits filed as inhibitors; actives 3.5% (n = 310,000); AID 2546, 2010;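 further: Gal4-VP16 expression switched on by copper sulfate through the metallothionein promoter; on the % scale 0 is the no-effect control and ±100 the full control effect; nearly all actives have a fitted effect of over 50% in size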
HEK293 tox: qHTS of GLP-1 Receptor Inverse Agonists: Cytotox Screen; HEK293 cAMP-luciferase reporter cells, luminescence, 24 h; Potency, µM (highest dose often 38.3 µM), without a hit: at the top dose activity change, negative = inhibition, hits mostly inhibitors; actives 0.13% (n = 410,000); AID 624418, 2012;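 further: loss of luciferase light is scored as toxicity; on the % scale 0 is the no-effect control and ±100 the full control effect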
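Here, cytotoxicity is scored as loss of luminescence. The MLSMR collection was tested on cells seeded in medium containing 10% Nu serum, with a 24 hr compound exposure preceded by 12 hours of culture.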
RORg inh: qHTS for inhibitors of ROR gamma transcriptional activity | Nuclear receptor ROR-gamma (Mus musculus), P51450 | Drosophila S2 Gal4-RORgamma UAS-luciferase reporter, 20 h | Potency, µM (top dose mostly 53.6 µM), without a hit: at the highest dose activity change, negative = inhibition, most hits filed as inhibitors | actives 5.4% (n = 310,000); further: on the % scale 0 is the no-effect control and ±100 the full control effect; nearly all actives have a fitted effect of over 60% in size
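Luminescence from a UAS-regulated Photinus luciferase reporter in stably transfected Drosophila Schneider cells is measured; decreased signal marks ROR gamma inhibition. Fusion expression is induced by 700 uM copper sulfate for 20 hr.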
GLP-1R agonist: qHTS of GLP-1 Receptor Agonists. HEK293 GLP-1R CRE-luciferase, luminescence, 4-6 h; cells express a hypersensitive GLP-1R form. Glucagon-like peptide 1 receptor (Homo sapiens), P43220. Potency, µM (top dose mostly 45.6 µM), for inactives: at the highest dose activation, most hits filed as activators. actives 0.007% (n = 380,000); further: % of control where 0% means no effect
* = called active by the depositor; ? = inconclusive; . = no result given. The call rests on the fitted dose curve; in most records, active means well fitted curve in the direction sought with a large enough effect; inconclusive means small, poorly fitted or top-dose-only effect, or another doubt; inactive means no such curve, though single readings can be large; an effect the other way counts as inactive or inconclusive. Potency means the concentration at half of the fitted maximal effect.

SMILES	GLP-1R inv ag	VP16 counter	HEK293 tox	RORg inh	GLP-1R agonist
COc1cc(/C=C2/C(=O)c3cccc([N+](=O)[O-])c3C2=O)c(Br)cc1O	10µM*	35µM*	?	?	-1%
COc1cc2c(cc1O)CCC1C2CC[C@@]2(C)C1CC[C@@H]2O (stereo partly drawn)	.	2%	.	-22%	.
O=C(NCCc1ccccc1)c1ccc2c(c1)OCCCO2	?	0.63µM*	0%	0.35µM*	-11%
COc1ccc2oc(=O)c(C(=O)Nc3cccc(C(=O)O)c3)cc2c1	?	.	3%	.	.
Cc1cc(C)cc(NC(=O)C2CCN(c3cc(C)nc4c(-c5ccc(Cl)cc5)c(C)nn34)CC2)c1	0%	.	3%	.	-1%
CCOc1ccc(-c2[nH]ncc2Oc2cccc(OC)c2)c(O)c1	?	?	10%	11µM*	9%
O=C(Nc1ccc(O)c2c(=O)cc(-c3ccccc3Cl)oc12)c1cc(Cl)cc(Cl)c1	.	-6%	.	1%	.
CS(=O)(=O)c1ncc(Cl)c(C(=O)Nc2ccc3ccccc3c2)n1	?	4.5µM*	?	2.8µM*	-9%
CCCc1nc(SCC(=O)Nc2nnc(CC)s2)c2c(=O)n(C)c(=O)n(C)c2n1	-6%	5µM*	2%	-21%	0%
COC(=O)c1cc(NC(=S)NC(=O)c2ccccc2)ccc1N1CCOCC1	21%	?	4%	18µM*	6%
Cc1cccc(NC(=O)c2cc3c([nH]c2=O)CC(c2ccccc2)CC3=O)c1 (stereo not drawn)	2%	.	3%	.	.
Cc1cc(C)nc(Nc2n[nH]c(-c3cccc4ccccc34)n2)n1	19%	?	-12%	11µM*	-1%
O=C(N/N=C/c1cccn1-c1ccccc1)c1ccncc1	1%	20µM*	7%	3.5µM*	0%
S=C1NC2(CCCCC2)N=C1c1ccccc1	?	3.5µM*	10%	3.2µM*	0%
O=C(Nc1ccc2nc(SCC(=O)N3CCCc4ccccc43)sc2c1)c1cccc(Cl)c1	?	.	-1%	.	.
CC1CCN(CC(=O)Nc2nc(-c3ccccc3)cs2)CC1	5.6µM*	?	-10%	?	-8%
Cc1ccccc1C(=O)N(Cc1nc2ccccc2c(=O)[nH]1)C1CCCC1	13µM*	-1%	-7%	?	8%
COc1ccc(Cl)cc1NC(=O)CC1S/C(=N/N=C2CCCCCC2)NC1=O (stereo not drawn)	?	5µM*	-7%	3.5µM*	-5%
CCCCCC[N+](C)(C)CCSSCC[N+](C)(C)CCCCCC	9%	1%	-3%	-1%	-6%
N#CCCCS(=O)(=O)c1nnnn1-c1ccc(Br)cc1	.	-22%	.	8%	.
CCC[C@H](CN[C@@H](CNC)[C@H](C)CC)NCCc1cc(C(F)(F)F)cc(C(F)(F)F)c1	?	?	?	?	-6%
COc1cc(OC)c2c(c1C(CCN1CCCC1)c1ccc(N(C)C)cc1)OC(=O)CC2c1ccc(N(C)C)cc1 (stereo not drawn)	.	-10%	.	15%	.
CNC(=S)N/N=C(\C)c1ccc(C(C)(C)C)cc1	4%	0.89µM*	-1%	1.1µM*	8%
S=c1nc[nH]c2c1cnn2Cc1ccccc1	0%	?	-22%	22µM*	-3%
COc1ccc(CC(=O)Nc2ccc(S(=O)(=O)N(C)C3CCN(C)CC3)cc2)cc1	-14%	.	-5%	.	5%
Cc1ccc(-c2nc(CSc3nnc(C)n4c3cc3occc34)c(C)o2)cc1	-15%	.	3%	.	.
C=Cc1ccc(Cn2c(=O)n(CC3CCC(C(=O)NC(C)C)CC3)c(=O)c3sccc32)cc1 (stereo not drawn)	17%	.	6%	.	.
COc1ccccc1/C=C\C=N\NC(=O)c1ccco1	25%	?	17%	?	0%
